Source: PubChem BioAssay AID434955 (Southern Research Specialized Biocontainment Screening …, 2010)
Screen size: about 330,000 compounds; about 880 (0.27%) were called active. About 1% were inconclusive and are not listed. No rule for the calls is given here. Only a sample is shown.

Test: beta-lactam sensitization of Mtb H37Rv, H37Rv (AID 434955);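 also: growth measured after seven days incubation then overnight dye step; 0% = bacteria only wells and 100% = bacteria with antibiotic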
Details: M. tuberculosis H37Rv growth with meropenem, percent inhibition, at 25 µM
[1] = measured here: primary screen without meropenem

Compound: COC(=O)N/N=C/c1c[n+]([O-])c2ccccc2[n+]1[O-]
- inhibition (stronger effect = higher value): 99.7% (inactive)
- inhibition [1]: 100%

Compound: Nn1c(SCC(=O)NC2CCCc3ccccc32)nnc1C1CC1 (centres undefined)
- inhibition (stronger effect = higher value): -6.27% (inactive)
- inhibition [1]: -8.89%

Compound: Cn1nnnc1-c1cc(Cl)cc(Cl)c1
- inhibition (stronger effect = higher value): -6.9% (inactive)
- inhibition [1]: -5.1%

Compound: FC(F)(F)COc1nc(N2CCCCC2)nc(N2CCNCC2)n1
- inhibition (stronger effect = higher value): -3.65% (inactive)
- inhibition [1]: -3.73%

Compound: Cc1ccc(S(=O)(=O)N(C)c2ccc(OCC(=O)OCc3ccc(C#N)cc3)cc2)cc1
- inhibition (stronger effect = higher value): 94.4% (inactive)
- inhibition [1]: 93.2%

Compound: O=C(c1cc(-c2ccc(Cl)cc2)on1)N1CCN(c2ccccc2)CC1
- inhibition (stronger effect = higher value): 4.32% (inactive)
- inhibition [1]: 0.26%

Compound: Nc1c(N(CCO)C(=O)C2CCCCC2)c(=O)[nH]c(=O)n1Cc1ccccc1
- inhibition (stronger effect = higher value): 1.76% (inactive)
- inhibition [1]: -2.9%

Compound: Cc1ccc(N2CC(C(=O)Nc3cc(Cl)ccc3-n3cncn3)CC2=O)cc1 (centres undefined)
- inhibition (stronger effect = higher value): -7.41% (inactive)
- inhibition [1]: 3.62%

Compound: COCCNC(=O)C(c1ccc(O)cc1)N(C(=O)CCC(=O)Nc1nccs1)c1ccc(C)cc1 (centres undefined)
- inhibition (stronger effect = higher value): -3.29% (inactive)
- inhibition [1]: -1.6%

Compound: O=C(Cn1cnc2c(cnn2-c2ccc(F)cc2)c1=O)NCCc1ccccc1
- inhibition (stronger effect = higher value): 8.42% (inactive)
- inhibition [1]: 5.1%

Compound: CCOC(=O)C1CCN(C(=O)Cc2c(C(=O)O)[nH]c3ccccc23)CC1
- inhibition (stronger effect = higher value): 11.4% (inactive)
- inhibition [1]: 8.1%

Compound: COCc1cc(C)nc2sc3c(=O)n(-c4cccc5ccccc45)nnc3c12
- inhibition (stronger effect = higher value): 41.4% (inactive)
- inhibition [1]: -9.11%

Compound: CN(c1ccccc1)S(=O)(=O)c1cccc(C(=O)NNC(=O)c2ccncc2)c1
- inhibition (stronger effect = higher value): -14.5% (inactive)
- inhibition [1]: 10.4%

Compound: COc1ccccc1C(=O)N/C(=C/c1ccco1)C(=O)Nc1ccc(C(=O)O)cc1
- inhibition (stronger effect = higher value): 5.03% (inactive)
- inhibition [1]: 3.35%

Compound: CCOC(=O)C(=O)C1C(=O)Nc2ccccc21 (centres undefined)
- inhibition (stronger effect = higher value): 5.13% (inactive)
- inhibition [1]: 3%

Compound: COc1cc(NS(=O)(=O)c2ccc(NC(=O)c3ccc(S(=O)(=O)N4CCCCC4)cc3)cc2)ncn1
- inhibition (stronger effect = higher value): -5.84% (inactive)
- inhibition [1]: -4.25%

Compound: Cc1ccc(C(=O)N2CCC(n3nccc3NC(=O)Nc3cccc(F)c3)CC2)cn1
- inhibition (stronger effect = higher value): -9.41% (inactive)
- inhibition [1]: -4.97%

Compound: COc1ccccc1N(C(=O)Cn1nnc2ccccc21)C(C(=O)NCc1ccco1)c1ccc(C)o1 (centres undefined)
- inhibition (stronger effect = higher value): -4.29% (inactive)
- inhibition [1]: -5.41%

Compound: CCN(Cc1nc2ccccc2c(=O)[nH]1)Cc1cc(=O)oc2cc(C)c(C)cc12
- inhibition (stronger effect = higher value): 1.77% (inactive)
- inhibition [1]: -4.21%

Compound: COc1cccc(N2CC(NC(=O)c3ccc4ccccc4c3)CC2=O)c1 (centres undefined)
- inhibition (stronger effect = higher value): -3.62% (inactive)
- inhibition [1]: 10.2%

Compound: O=C(CC1OC(=O)c2ccccc21)NC1CCCCC1 (centres undefined)
- inhibition (stronger effect = higher value): 2.15% (inactive)
- inhibition [1]: 2.66%

Compound: COc1ccccc1CCCNC(=O)C1CCC(=O)N(CCN2CCOCC2)C1 (centres undefined)
- inhibition (stronger effect = higher value): 1.01% (inactive)
- inhibition [1]: -9.27%

Compound: Cc1cc(C)c2nc3nc(C)cc(C)c3c(N)c2c1
- inhibition (stronger effect = higher value): 6.08% (inactive)
- inhibition [1]: 4.53%

Compound: CCC(C)N(C(=O)COC(=O)c1nc(Cl)ccc1Cl)C1CCS(=O)(=O)C1 (centres undefined)
- inhibition (stronger effect = higher value): -10.3% (inactive)
- inhibition [1]: -10.3%

Compound: CCn1c(CNC(=O)c2ccco2)nnc1SCC(=O)Nc1cccc(F)c1
- inhibition (stronger effect = higher value): -8.4% (inactive)
- inhibition [1]: -1.57%

Compound: O=c1cc(CN2CCN(c3cccc(Cl)c3)CC2)c2cc3c(cc2o1)CCCC3
- inhibition (stronger effect = higher value): -11.5% (inactive)
- inhibition [1]: 1.9%

Compound: COc1ccc(-c2ccc(OC(=O)NC3CCS(=O)(=O)C3)cc2)cc1 (centres undefined)
- inhibition (stronger effect = higher value): 87.1% (inactive)
- inhibition [1]: 66.5%

Compound: COCCOC(=O)C1=C(C)NC(=O)NC1c1cc2c(cc1Br)OCO2 (centres undefined)
- inhibition (stronger effect = higher value): -3.19% (inactive)
- inhibition [1]: 0.53%

Compound: Cc1ccc(C(=O)N2CCN(S(=O)(=O)N3CCOCC3)CC2)cc1
- inhibition (stronger effect = higher value): -7.62% (inactive)
- inhibition [1]: -3.45%

Compound: CC(C)Cc1ccc(S(=O)(=O)N2CCN(C(=O)c3ccco3)CC2)cc1
- inhibition (stronger effect = higher value): 1.6% (inactive)
- inhibition [1]: -4.13%

Compound: C/C(=N/O)c1ccc(N2C(=O)C3C4C=CC(C3C2=O)C2C3C(=O)N(c5ccc(/C(C)=N/O)cc5)C(=O)C3C42)cc1 (centres undefined)
- inhibition (stronger effect = higher value): -4.77% (inactive)
- inhibition [1]: -7.58%

Compound: Cc1ccc(S(=O)(=O)N(CC(O)CN2C(=O)NC(C)(C)C2=O)c2cccc([N+](=O)[O-])c2)cc1 (centres undefined)
- inhibition (stronger effect = higher value): 16.4% (inactive)
- inhibition [1]: 4.68%

Compound: CC/S(CC1CC1(Cl)Cl)=N\S(=O)(=O)c1ccc(C)cc1 (centres undefined)
- inhibition (stronger effect = higher value): -10.6% (inactive)
- inhibition [1]: -11.9%

Compound: CCOc1cc(NC(=O)CCl)c(OCC)cc1NC(C)=O
- inhibition (stronger effect = higher value): 90.5% (inactive)
- inhibition [1]: 98.2%

Compound: CC(C)CCOc1ccc(C(=O)C[N+]2(C)CCOCC2)cc1
- inhibition (stronger effect = higher value): -6.59% (inactive)
- inhibition [1]: 4.15%

Compound: COC(=O)C(C)N=Cc1ccccc1 (centres undefined)
- inhibition (stronger effect = higher value): -4.31% (inactive)
- inhibition [1]: 0.46%

Compound: O=C(C1CC(=O)N(C2CCCCC2)C1)N1CCN(c2ccccc2)CC1 (centres undefined)
- inhibition (stronger effect = higher value): 0.44% (inactive)
- inhibition [1]: 1.29%

Compound: O=[N+]([O-])c1c(NCCO)cc(Sc2nc3ccccc3s2)c2nonc12
- inhibition (stronger effect = higher value): 95.6% (inactive)
- inhibition [1]: 96%

Compound: O=C(NCc1ccc2c(c1)OCO2)c1cc([N+](=O)[O-])ccc1N1CCOCC1
- inhibition (stronger effect = higher value): -1.78% (inactive)
- inhibition [1]: -2.18%

Compound: COc1ccc(NC(=O)COc2ccc(C(=O)c3ccc(F)cc3)cc2)cc1S(N)(=O)=O
- inhibition (stronger effect = higher value): 7.84% (inactive)
- inhibition [1]: 10.7%

Compound: N#Cc1ccc(COC(=O)Cn2nnc(-c3ccccc3)n2)cc1
- inhibition (stronger effect = higher value): 2.69% (inactive)
- inhibition [1]: 0.73%

Compound: O=C(COC(=O)Cc1ccccc1F)NNC(=O)c1ccc(Cl)cc1
- inhibition (stronger effect = higher value): -6.06% (inactive)
- inhibition [1]: 20.8%

Compound: CC(=O)Nc1ccc(NC(=O)CSc2nnnn2-c2ccccc2F)cc1
- inhibition (stronger effect = higher value): -2.11% (inactive)
- inhibition [1]: -2.67%

Compound: CC(C)c1nc(CNC(=O)CC2C(=O)NCCN2Cc2ccoc2)cs1 (centres undefined)
- inhibition (stronger effect = higher value): -7.57% (inactive)
- inhibition [1]: -8.36%

Compound: O=C(CC1SC(=Nc2ccccc2F)N(CCN2CCOCC2)C1=O)Nc1ccc(F)cc1F (centres undefined)
- inhibition (stronger effect = higher value): 3.51% (inactive)
- inhibition [1]: 2.75%

Compound: CCc1ccc(-c2cc3c(=O)n(CC(=O)NCCCN4CCN(Cc5ccccc5)CC4)nc(C)n3n2)cc1
- inhibition (stronger effect = higher value): 99.7% (inactive)
- inhibition [1]: 99.5%

Compound: CO/N=C(/CS(=O)(=O)c1ccc(Br)cc1)c1ccc(OC)cc1
- inhibition (stronger effect = higher value): -4.01% (inactive)
- inhibition [1]: -5.94%
